Data: PubChem BioAssay AID1347426 (Functional Genomics Laboratory (NCATS/FGL), 2020)
Out of some 31,000 sequences screened, about 1,400 (4.5%) were called active.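 The calls were made as follows: active = median seed-adjusted z-score above 1 or below -1; inactive = the rest.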 Shown is part of a subset that was picked to be rich in actives.

test: Novel Modifiers of Survival Motor Neuron (SMN) Protein: Gene Identification via Genome-wide siRNA Screen; settings: HEK293T SMN2-luciferase reporter, siRNA knockdown, 72 h; actives lie on both sides;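 also: luminescence tracks full-length SMN protein made from the SMN2 reporter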
How it was run: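 Luciferase signal, proportional to full-length SMN made from an SMN2 cDNA reporter in stable HEK293T cells, was read 72 h after siRNA reverse transfection. Values were expressed as MAD scores after non-targeting-control normalization and log10 conversion; seed analysis flagged off-targets.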

Sequence | median seed-adjusted z-score
GAAGCUACGUUGACUAUUUTT against HRC | 1.06 (active)
GGAUCAAUACUCCAACAAATT against ZNF281 | 1.19 (active)
GCACUUGUAUAAUCAGACUTT against MRLC2 | -0.492 (inactive)
GCAACCACCUAUAUCCUCATT against P2RY10 | -0.432 (inactive)
GAAUCUACCUUGCUGCUCATT against G6PC | -0.628 (inactive)
CAGUGACCCGGAUCCUCUATT against RHCG | 0.375 (inactive)
GGAUCUCAUGCACAUCUCATT against PLA2G6 | -0.123 (inactive)
GGGCAUGGGUUUUAAUCGATT against PYGO1 | -1.23 (active)
GGCUCGAGAUUUAUACGAUTT against HECTD1 | -0.0588 (inactive)
AGAUCUAUGAGAUUGAACATT against PRKAG3 | -1.03 (active)
CCGCAGUGGAAAUACCAUATT against ANGEL1 | -0.332 (inactive)
GGAGCGGAAUGAACUCAAATT against RILP | 0.503 (inactive)
GGAAGUAAAUGUUGUUUUATT against CCL11 | -0.221 (inactive)
CUUCGUAUGUUUACAAGAATT against GUCY2C | -0.0181 (inactive)
AGAUACUCACGGACAUUAUTT against COASY | 0 (inactive)
ACCGCACGAUGUUCAACUUTT against DNAJC30 | 0.329 (inactive)
CCCAGACUCUAGAUAGACATT against SULT1C3 | -0.731 (inactive)
GGUUACAAGCGGUUUGGUATT against COLEC12 | -1.04 (active)
GAUUGAUGGGUGUAAGAAATT against SMS | 0.186 (inactive)
CAUUGGAAAGUGCGAGUUATT against HUWE1 | 0.734 (inactive)
CAUUCACUUUGACACCAUATT against HSD17B7 | 0.0836 (inactive)
GGGAUGAUUCAGACAAACATT against ZC3HAV1 | 0.522 (inactive)

Sequence | median seed-adjusted z-score
GGAAAACUGCGGCUGCAAATT against AP1S1 | -1.04 (active)
GCGCAGCCUUUAGAGGAUATT against UBE2J1 | -1.2 (active)
GAAGCUCUCUUGACUAUGATT against FKBP3 | -0.102 (inactive)
GGUUUGGGAUGGGAAUUGATT against SUPT16H | 1.2 (active)
CGCUAAAGCUGCACACUGATT against TRAF3 | 0.731 (inactive)
AUGUACAAGUGUCAGCUAATT against VEGFC | -0.41 (inactive)
GGUCAUGCAGGGUUGGAAATT against ALDH1B1 | 0.105 (inactive)
CCGGAAUUUUUGACAAGAATT against PTGS2 | -0.21 (inactive)
GGUGAAUCAUUUGAACUGATT against RCL1 | 0.0807 (inactive)
GGAAAAACCAACCAAGUUATT against RUFY1 | 0.119 (inactive)
GGAUCGAGGAAAUAACAAUTT against DDX42 | -2.13 (active)
GAAGGAUGGGUGGACGUAATT against NALCN | -0.266 (inactive)
GGAUCGCCCUGUAUGCUGUTT against LRTM2 | 0.465 (inactive)
GGAAAACUCGUGUCCAUCATT against FARP1 | -0.487 (inactive)
CACUGUAACGACUUCCUUATT against CCIN | 0.0472 (inactive)
GCAUCUACGUGGGUAACUUTT against SFRS1 | -1.66 (active)
CGGUGCUCCCUGUCAUAAATT against CCR2 | -0.00107 (inactive)
CUAACGAAGAUUCACCCAATT against ASPN | -0.0432 (inactive)
GCCGGUGCUUUAUCUCAUUTT against GPR87 | 0.237 (inactive)
GCAAGUCCCGCAAAAAGAATT against NEIL1 | -0.168 (inactive)
CCAGUUCGCUAUCACCAAATT against MATN1 | -0.271 (inactive)
UCAAUAAACUGCACGAAUATT against HS3ST1 | 1.21 (active)

Sequence | median seed-adjusted z-score
UGAGCAGUGAGAACCCAUATT against PEAR1 | 0.071 (inactive)
CCAGUCGCGUAAGACAACATT against PYDC1 | -1.44 (active)
GCAUCAAUGUACCUCCACATT against ETV4 | -0.186 (inactive)
CACCGGAGGUUUAUCACAATT against AMDHD2 | -0.0707 (inactive)
CAUCAUCCAUGGUAGCUUUTT against DUOX1 | -1.09 (active)
GUCCGGUGUUUGAACCUGATT against ABHD2 | -1.21 (active)
GCCCUUACAGGGUAUCAAATT against DDX46 | -1.24 (active)
CGUGUGAUCCAGAGACUUATT against KRT1 | -0.362 (inactive)
GGUGGAUGCUCAAUCCAGATT against FOXO1 | 0.0591 (inactive)
GGCAACAACUGGAUCUGAATT against PIGZ | 0.74 (inactive)
GUUAUUCCCUGUUCUCGAATT against ALDH5A1 | 0.339 (inactive)
GCAGGAGACUCAAAGAUUUTT against DDO | -0.202 (inactive)
GAGCUAUGGUUACACGGUUTT against GABRQ | -0.54 (inactive)
GGUUGUAGAGUUGAAAGUUTT against UBE2O | 0.125 (inactive)
GCAAUUAACAAUUAUCGAUTT against RNASE3 | 0.588 (inactive)
GAGGCAGUCUUAAAAUGGATT against RAB32 | -0.112 (inactive)
CGAUAUCAAGUGCACCAAATT against CAD | 2.37 (active)
CAUCUCGACUUAUUGGAAATT against WEE1 | -4.05 (active)
GGAUGCUCCAAGUCUGUCATT against GPR179 | -0.513 (inactive)
GUACUUCCAUAGACAGGAATT against CECR1 | 0.00187 (inactive)
GGACUCAGGUCUCAUGUGATT against KRTAP5-7 | -0.279 (inactive)
GAAGGUGUUUCAUACGAAUTT against SIPA1L1 | 0.0925 (inactive)

Sequence | median seed-adjusted z-score
GGAAGGUUGCUAUAGUGGATT against SSX2IP | -0.0799 (inactive)
GCAUGAGUGUUGAUAGGUATT against AGTR2 | 0.204 (inactive)
CCGUCACCAUCCUCAUCUATT against PORCN | 0.214 (inactive)
GCGAGUGUGAGAAAACAUUTT against ZFP3 | 0 (inactive)
CACUAAUGGAUAUUGCCUATT against BMI1 | 0 (inactive)
AGAUUGUAGUUGUGGAUCATT against CDH15 | 0 (inactive)
GGACCACAAGGGAAUACAATT against KHDRBS1 | 0.0916 (inactive)
CAUUUCGACUGGAUCAUAUTT against CLK1 | -0.436 (inactive)
GUAGCUUGCUACUCCAGAATT against POLR2D | -3.79 (active)
GUCAUUUCUUUACCCAAGATT against NUDT5 | 0.228 (inactive)
GUAUCUGACUGACAUCCUUTT against PLCH2 | 0.593 (inactive)
CAUGGGUGCUUAUAAGUCATT against IL1A | 1.12 (active)
UCGAGGAAAUGAUCCGGGATT against GALE | -0.153 (inactive)
CGUCCAUGUUUAUCUACAATT against ENTPD2 | 0.0319 (inactive)
GCAUGAGGUUCACCACCAATT against FIBCD1 | -0.0249 (inactive)
GGCUUUUAAGACUAAGGAATT against TRIM69 | 0.214 (inactive)
GGACACUAUAAGAAAGGAATT against FNTA | 1.04 (active)
GGACUACAGCGGACAAGGATT against WDR1 | -0.457 (inactive)
ACAUCGCCCUUAUUGCUAUTT against FOXS1 | 0 (inactive)
GACGAGACCUCUUCUCUCATT against ART1 | 0.0033 (inactive)
CAGUUGUACUGGACGGCUATT against PALLD | -0.307 (inactive)
GUAUCAGCAUUGAUAGAUATT against GPR21 | 0.246 (inactive)

Sequence | median seed-adjusted z-score
CCCUGUCUGUGAAGCAUGATT against TXNDC2 | -1.29 (active)
CAACGGAAGUGCUACUACUTT against FCER2 | -1.75 (active)
GCACGAGGUUUUCACCUAUTT against SRMS | -1.58 (active)
AGAUCAAGUUUGCCCUAAATT against HDGF2 | 0 (inactive)
GAGACAAACUAAUUGAGAATT against PPP1R8 | -0.029 (inactive)
CGAUGGUUGACAAUCCAGATT against NDUFS5 | -1.35 (active)
GGACUAAAACUUUAAACUATT against POU4F2 | 1.46 (active)
CGCUGUUCAAUGAACUAUATT against GBA2 | 0.143 (inactive)
GGUACAUCGCGAUAUCAAATT against YSK4 | -0.181 (inactive)
AGAGGUCCUUCAAAACAGATT against ENTPD6 | 0.438 (inactive)
ACAAUUAUUGGAAAGAGAATT against SPRYD5 | 0.151 (inactive)
CUAUGUCAGUGGUCCUGAATT against RETSAT | -1.7 (active)
GCCUGAAUGCAGCCCAGUUTT against SP2 | -0.617 (inactive)
CCCAUAUUCGGAUCCAGAATT against PTPN6 | -0.515 (inactive)
GCUACUAACAUUACUCCAATT against FOLH1 | 0.148 (inactive)
GGAUAGUGAUGAUGUCUAUTT against GPR98 | -0.509 (inactive)
GAAAUAAGGUUUUUGCAAATT against CCL25 | 0.0698 (inactive)
GCCUUCUCCUCUCAUAACATT against ZNF683 | -0.452 (inactive)
CGGAAAGUACUUAAACGGATT against PIAS4 | 0.265 (inactive)
GGCUAUUGAUUGUCCACAUTT against L2HGDH | -0.346 (inactive)
GAUAUAAAGUCAUGAAGAATT against USP30 | -0.646 (inactive)
CAGUCUUGAUUCCACUGAATT against PCDHA3 | 0.311 (inactive)
